# Screening results deposited in PubChem by National Center for Advancing Translational Sciences (NCATS).
# S2 tox: cell viability loss in ATXN counter-screen | S2 cells (HEK-293 line with an ATXN2-luciferase reporter) viability, CellTiter-Fluor protease fluorescence, 24 h | Potency, µM (highest dose often 56.7 µM), usual class: cytotoxic | hit rate 0.49% among 400,000 | AID 651635; also: nearly all actives have a fitted effect of over 40% in size
# TGFb inhibitor: TGF-b pathway inhibition. AID 588855. hit rate 1.2% among 410,000. Potency, µM (highest dose often 46.1 µM), inactives show at the highest dose activity, negative = inhibition, hits mostly inhibitors. HepG2 CAGA-GFP TGF-b/SMAD3 reporter, GFP fluorescence, 18 h; TGF-beta stimulated, 500 pg/mL final; also: % is scaled to controls: 0 for no effect and ±100 for the full control effect; nearly all actives have a fitted effect of over 65% in size
#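 HEPG2 CAGA-GFP cells (1000/well, DMEM with 1% FBS) were pre-incubated 2 h at 37 degrees C, given compound by pin tool, then stimulated with TGF-beta at 500 pg/mL final for 18 h before per-cell GFP fluorescence imaging.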
# HTT aggregate: inhibitors of mutant huntingtin aggregate formation in PC12 cells; PC12 HttQ103-GFP aggregates, Acumen cytometry, 40 h; Potency, µM (highest dose often 46.1 µM), without a hit: at the top dose activity change, negative = inhibition, hits mostly inhibitors; hit rate 1.1% among 220,000; AID 1688; also: % is scaled to controls: 0 for no effect and ±100 for the full control effect; nearly all actives have a fitted effect of over 60% in size
#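 Steps: seed 1500 PC12 HTTQ103-GFP cells/well; add tebufenozide, 100 nM final; add compound titration; add ATPLite reagent; quantify GFP aggregates by laser scanning cytometry.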
# HepG2 viability: counter-screen for TGF-b inhibitors: cytotoxicity in HepG2 cells. Potency, µM (doses to about 46.1 µM), without a hit: at the highest dose activity change, negative = cytotoxicity, hits mostly cytotoxic. hit rate 0.76% among 410,000. HepG2 CAGA-GFP viability, ATP luminescence, 18 h
#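 HepG2 CAGA-GFP cells (1000/well, DMEM with 1% FBS) received compound, then TGF-beta at 500 pg/mL final, and were incubated 18 hours at 37 degrees C. Viability was read by CellTiter-Glo luminescence. Media-only wells were set as complete cell-killing and DMSO as no toxicity.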
# HTT ATP protect: Huntington cell model cytoprotection by ATP luminescence; hit rate 0.14% among 230,000; AID 1471; Potency, µM (titrated, usually from 56.4 µM), inactives show cytoprotection (ATP increase), actives largely listed as activators; PC12 HTT-Q103 induced, cytoprotection, ATP luminescence, 40 h; also: % of control where 0% means no effect; nearly all actives have a fitted effect of over 45% in size
#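 ATP quantification (ATPlite) reports survival of PC12 cells in which tebufenozide, 100 nM final, switches on Htt exon 1 with 103 glutamines linked to GFP; compounds are titrated.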
# ATXN2 expr inh: ATXN2 expression inhibition | HEK-293 ATXN2-luciferase reporter, luminescence, 24 h | Potency, µM (series often up to 57 µM), without a hit: top-dose activity change, negative = inhibition, most hits filed as inhibitors | hit rate 0.72% among 360,000 | AID 1745845; also: % is scaled to controls: 0 for no effect and ±100 for the full control effect; nearly all actives have a fitted effect of over 55% in size
#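 qHTS (up to 57 uM final) was run with 24 h compound exposure of reporter cells at 37 °C. Each well was multiplexed: SteadyGlo luminescence measured ATXN2-luciferase expression after a fluorogenic Gly-Phe-AFC viability readout (25 uM final).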
# * marks the source's active call; other numbers are inactive results; i = inactive; ? = inconclusive; · = no result given; [ ] = dose if it differs, or a comment. A selection: hits, their analogues and other compounds. The true share with any hit is near 2.8%. Calls follow the shape of the dose curve; as a rule, active = well fitted curve in the direction sought with a large enough effect; inconclusive = small, poorly fitted or top-dose-only effect, or another doubt; inactive = no such curve, though single readings can be large; an effect the other way counts as inactive or inconclusive. Potency is read from the fitted curve at half-maximal effect.
SMILES,S2 tox,TGFb inhibitor,HTT aggregate,HepG2 viability,HTT ATP protect,ATXN2 expr inh
COc1cc(CNC2CCCC2)cc(Cl)c1OCc1ccccc1F,·,?,?,11µM*,-79%,20µM*
CC(=O)NC(c1ccc(C)cc1)c1cc(Cl)c2cccnc2c1O (stereo not drawn),i,?,·,-23%,·,11µM*
O=C(c1n[nH]c2c1CCCC2)N1CCC(n2c(C3CCCO3)nc3ccccc32)CC1 (stereo not drawn),i,·,·,·,·,·
Nc1cc2ccncc2c2ccccc12,i,-1%,0.35µM*,-12%,20%[10 µM],·
CNC(=O)c1ccc(N2C(=S)N(c3ccc(C#N)c(C(F)(F)F)c3)C(=O)C2(C)C)cc1F,·,·,·,·,·,-7%
CCc1ccccc1Nc1cc(C(=O)NCCCN(C)C2CCCCC2)c2ccccc2n1,16µM*,?,·,-84%,·,?
COc1cc(=O)n2c(c1C(=O)N(C)Cc1nonc1C)CCN(Cc1cccc3ccccc13)CC2,i,·,·,·,·,·
CCN1CCN(C2=C(NS(=O)(=O)c3ccc(Br)cc3)C(=O)c3ccccc3C2=O)CC1,?,13µM*,·,18µM*,·,·
CC(O)COCC1OC2OC3C(COCC(C)O)OC(OC4C(COCC(C)O)OC(OC5C(COCC(C)O)OC(OC6C(COCC(C)O)OC(OC7C(COCC(C)O)OC(OC8C(COCC(C)O)OC(OC1C(OCC(C)O)C2OCC(C)O)C(OCC(C)O)C8OCC(C)O)C(OCC(C)O)C7OCC(C)O)C(OCC(C)O)C6OCC(C)O)C(OCC(C)O)C5OCC(C)O)C(OCC(C)O)C4OCC(C)O)C(OCC(C)O)C3OCC(C)O (stereo not drawn),·,-11%,·,-7%,·,·
CN1CCN(C2Cc3ccc(F)cc3Sc3cc(F)c(Cl)cc32)CC1 (stereo not drawn),?,?,·,20µM*,·,?
CCCCNC1=CC(=O)C(NCCCC)=CC1=O,?,-10%,·,-1%,·,-19%
O=C(CNC(=O)c1ccc(F)cc1)N/N=C/c1cc(Br)ccc1OC(=O)/C=C/c1ccco1,?,?,-3%[9.22 µM],-52%,?,8.9µM*
FC(F)(F)c1cc(CCN2C(=S)NC[C@@H]2CC2CCCCC2)cc(C(F)(F)F)c1,20µM*,14µM*,9%[9.22 µM],-30%,-6%[10 µM],?
COc1ccc(C2c3ccc4ccccc4c3Oc3ncn(CCO)c(=N)c32)cc1 (stereo not drawn),?,0%,·,-11%,·,?
COc1ccc2[nH]c(=O)c(CN(CC3CCCO3)C(=O)Nc3ccc(F)cc3)cc2c1 (stereo not drawn),?,1%,11µM*,2%,5%[10 µM],?
O=C1C2C3C=CC(CO)(O3)C2C(=O)N1c1ccccc1-c1ccccc1 (stereo not drawn),?,13µM*,?,13µM*,-136%,?
O=C(COc1ccccc1C(=O)Nc1ccccc1F)Nc1ccc(Br)cc1,·,-30%,·,-1%,·,·
CCCc1c(C(=O)N/N=C(\C)c2ccccn2)nnn1-c1nonc1N,i,-1%,·,10µM*,·,·
COc1cc(-c2nc3nc(C)cc(C)n3c2Nc2ccc(Cl)cc2)ccc1O,·,13µM*,·,-40%,·,·
COC(=O)c1c(OCc2cccnc2)cc(=O)n2c1CCN(C(=O)c1ccc(OC)c(F)c1)CC2,i,·,·,·,·,·
O=C(CN1C(=O)COc2ccc(S(=O)(=O)N3CCCCC3)cc21)NCCc1ccc(Cl)cc1,·,?,·,-5%,·,·
Cc1cccc(/C=C/C(=O)c2ccc(NC3=NCCCS3)cc2)c1,10µM*,?,24%,-95%,-15%[10 µM],·
Cc1ccc(S(=O)(=O)N2CCCc3ccccc32)cc1,i,-7%,·,0%,·,·
Cc1cccc(-n2nnnc2S(C)(=O)=O)c1,11µM*,?,·,6.3µM*,·,?
CC(=O)OC[C@H]1O[C@@H](O/N=C(\C)CCN2CCCc3nc(C)c(C)cc32)[C@H](OC(C)=O)[C@@H](OC(C)=O)[C@H]1OC(C)=O,·,·,·,·,6%[10 µM],·
SMILES,S2 tox,TGFb inhibitor,HTT aggregate,HepG2 viability,HTT ATP protect,ATXN2 expr inh
COc1ccccc1-c1nnc(SCC(=O)Nc2c(Cl)cccc2Cl)o1,i,25%,-16%,-13%,-17%[10 µM],9%
Nc1nc(NCCc2ccccc2)c2[nH]cnc2n1,·,1%,·,-37%,·,·
CCCNC(=O)c1cc(-c2ccc(O)cc2)on1,·,·,·,·,-45%,·
N#C/C(=N\Nc1ccc([N+](=O)[O-])cc1)C(N)=S,22µM*,?,-19%[9.22 µM],-43%,-4%[10 µM],-37%
Cc1c(C)n(Cc2ccccc2)c2ccc(C(=O)OCCCN(C)C)cc12,?,?,-14%[9.22 µM],18µM*,-37%[10 µM],-31%
Cc1c2ccncc2cc2c1[nH]c1ccccc12,?,?,·,-32%,·,?
Nc1nc(-c2ccccc2)c(N=Nc2ccccc2Cl)s1,·,?,?,-92%,20%[10 µM],?
Cc1cccc(N(C(=O)CNC(=O)c2ccco2)C(C(=O)NC2CCCCC2)c2cccnc2)c1 (stereo not drawn),i,-30%,·,-20%,·,-7%
CCN(CC)C(=O)c1ccc(S(=O)(=O)NCc2cccnc2)cc1,i,-19%,11µM*,-19%,22%[10 µM],-2%
COc1ccc(CN2CC[C@H]3C=CC[C@@H](C(=O)N4CCN(c5ccccc5)CC4)[C@H]3C2=O)cc1OC,·,1%,·,9%,·,·
O=C(C#Cc1ccccc1)c1ccc([N+](=O)[O-])cc1,·,?,7%[9.22 µM],39%,-119%,?
Cc1cc(C(=O)CCl)c(C)n1CCc1ccccc1,?,?,-23%,7.9µM*,9%[10 µM],-33%[11.3 µM]
O=C(NC1CCN(Cc2ccccc2)C1)c1cnn(-c2ncc3c(n2)-c2ccccc2CC3)c1C1CC1 (stereo not drawn),i,·,·,·,·,·
CC(C)(C)C1CCC(OCC(O)CN2CCN(Cc3ccccc3)CC2)CC1 (stereo not drawn),?,?,5%,11µM*,10%[1.9 µM],0%
CCN1C(Br)=CCc2ccccc21,·,1%,·,0%,·,·
O=C(c1cccnc1)C1CCCN(Cc2ccc3c(c2)CN(C(=O)c2cn4ccccc4n2)CCO3)C1 (stereo not drawn),i,·,·,·,·,·
CCc1ccc(C(=O)Cn2ncc(Cl)c(Cl)c2=O)cc1,?,?,?,-97%,-100%,?
O=C(Nc1ccccc1F)c1ccc2c(Cl)c3c(nc2c1)CCC3,i,?,·,10µM*,·,-68%
CCCc1c(C(=O)N/N=C(\C)c2ccc(O)cc2)nnn1-c1nonc1N,i,-8%,·,-9%,·,8%
